The values below come from PubChem BioAssay AID651871 (Sanford-Burnham Center for Chemical Genomics, 2012).

Structures are written as SMILES. Values joined by “and” are separate entries in the source; they are usually repeats but may differ in a detail not shown here. Equal entries are not always repeated.

This test relates to H9c2. Nature of the test: protection of cardiomyocytes from stress damage, SAR follow-up, cell-based, panel, H9c2 and HL-1, ATP luminescence, set 2 (AID 651871).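 Further: cells exposed to stressor for 2 h before ATP readout; reference of the scale not given here.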 As to conditions: H9c2/HL-1 cardiomyocytes, 2-deoxyglucose stress, with 2-deoxyglucose; run 2, at 79 µM (top of the series).
In the case of `COc1ccc2c(c1OC)C(=O)N1c3ccccc3C(=O)N(Cc3cccc(Cl)c3Cl)C21` (stereo not drawn), the activity (protection/inhibition) was 53% and 81.7% and -4.06%. Under `COc1ccc2nc(-c3cc(OC)c(OC)c(OC)c3)cc(C(=O)NCC(=O)Nc3ccc(C(C)=O)cc3)c2c1` stands 82.4%; under `CCOC(=O)c1cccc(NC(=O)CNC(=O)c2cc(-c3cc(OC)c(OC)c(OC)c3)nc3ccccc23)c1`, 78.5%.
